According to PubChem BioAssay AID1159580 (chemical genetic matrix, 2015):
In all, about 5,500 compounds went through this assay and about 2,000 (36%) were called active. Another 18% or so got no clear call; they are omitted. Cut-off read from the data, not from the text of the source: active = normalized growth mostly below about 0.91 (no sharp cut-off); inconclusive = no clear call, values can overlap the other calls; inactive = mostly above about 0.92. The list shows a part of the results.

Experiment: chemical genetic growth profiling, strain panel (AID 1159580);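 note: tested at 20 µM; growth read once vehicle control cultures reached saturation at 30 °C; 1 = growth at the plate median or of vehicle wells; lower values mean less growth of the strain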
Conditions: S. cerevisiae deletion strains, growth OD
[1] = locus YAR019C, strain CDC15, active compounds read low
[2] = locus YBL105C, strain PKC1, active compounds read low
[3] = locus YBR135W, strain CKS1, active compounds read low
[4] = locus YBR136W, strain MEC1, active compounds read low
[5] = locus YBR160W, strain CDC28, active compounds read low
[6] = locus YDL017W, strain CDC7, active compounds read low
[7] = locus YDL028C, strain MPS1, active compounds read low
[8] = locus YDL101C, strain DUN1, active compounds read low
[9] = locus YDL108W, strain KIN28, active compounds read low
[10] = locus YDL132W, strain cdc53, active compounds read low
[11] = locus YDL214C, strain PRR2, active compounds read low
[12] = locus YDR052C, strain DBF4, active compounds read low
[13] = locus YDR054C, strain cdc34, active compounds read low
[14] = locus YDR226W, strain ADK1, active compounds read low
[15] = locus YDR477W, strain SNF1, active compounds read low
[16] = locus YER123W, strain YCK3, active compounds read low
[17] = locus YER133W, strain GLC7, active compounds read low
[18] = locus YFL009W, strain cdc4, active compounds read low
[19] = locus YFL029C, strain CAK1, active compounds read low
[20] = locus YFR003C, strain YPI1, active compounds read low
[21] = locus YFR019W, strain FAB1, active compounds read low
[22] = locus YFR028C, strain CDC14, active compounds read low
[23] = locus YGR040W, strain KSS1, active compounds read low
[24] = locus YGR052W, strain FMP48, active compounds read low
[25] = locus YGR092W, strain DBF2, active compounds read low
[26] = locus YHR030C, strain SLT2, active compounds read low
[27] = locus YHR079C, strain IRE1, active compounds read low
[28] = locus YHR082C, strain KSP1, active compounds read low
[29] = locus YHR205W, strain SCH9, active compounds read low
[30] = locus YIL147C, strain SLN1, active compounds read low
[31] = locus YJL095W, strain BCK1, active compounds read low
[32] = locus YJL128C, strain PBS2, active compounds read low
[33] = locus YJL157C, strain FAR1, active compounds read low
[34] = locus YJR016C, strain ILV3, active compounds read low
[35] = locus YJR066W, strain TOR1 (second series), active compounds read low
[36] = locus YJR066W, strain TOR1, active compounds read low
[37] = locus YKL048C, strain ELM1, active compounds read low
[38] = locus YKL067W, strain YNK1, active compounds read low
[39] = locus YKL101W, strain HSL1, active compounds read low
[40] = locus YKL193C, strain SDS22, active compounds read low
[41] = locus YKL203C, strain TOR2, active compounds read low
[42] = locus YLR113W, strain HOG1, active compounds read low
[43] = locus YLR133W, strain CKI1, active compounds read low
[44] = locus YLR403W, strain SFP1, active compounds read low
[45] = locus YML070W, strain DAK1, active compounds read low
[46] = locus YMR001C, strain CDC5, active compounds read low
[47] = locus YMR205C, strain PFK2 (second series), active compounds read low
[48] = locus YMR277W, strain FCP1, active compounds read low
[49] = locus YNL006W, strain LST8, active compounds read low
[50] = locus YNL020C, strain ARK1, active compounds read low
[51] = locus YNL161W, strain CBK1, active compounds read low
[52] = locus YNL183C, strain NPR1, active compounds read low
[53] = locus YNL207W, strain RIO2, active compounds read low
[54] = locus YNL222W, strain SSU72, active compounds read low
[55] = locus YNL307C, strain MCK1 (second series), active compounds read low
[56] = locus YOL078W, strain AVO1, active compounds read low
[57] = locus YOL136C, strain PFK27, active compounds read low
[58] = locus YOR061W, strain CKA2, active compounds read low
[59] = locus YOR119C, strain RIO1, active compounds read low
[60] = locus YOR231W, strain MKK1, active compounds read low
[61] = locus YOR329C, strain SCD5, active compounds read low
[62] = locus YPL031C, strain PHO85, active compounds read low
[63] = locus YPL153C, strain RAD53, active compounds read low
[64] = locus YPL204W, strain HRR25, active compounds read low
[65] = locus YPL209C, strain IPL1, active compounds read low
[66] = locus YPR025C, strain CCL1, active compounds read low
[67] = locus YPR106W, strain ISR1, active compounds read low
[68] = locus YPR111W, strain DBF20, active compounds read low
[69] = strain NNK1, active compounds read low
[70] = strain TSCII, active compounds read low
[71] = locus YPL256C, strain CLN2, active compounds read low

Measured: normalized growth

O=C(Nc1ccc(Cl)cc1)OCCSc1nc2ccccc2s1
active: [26] 0.757 | [42] 0.859
inactive: [1] 0.987 | [2] 0.973 | [3] 0.979 | [4] 0.976 | [5] 0.979 | [6] 0.983 | [7] 0.982 | [8] 0.985 | [9] 0.978 | [10] 0.979 | [11] 0.883 | [12] 0.994 | [13] 0.973 | [14] 0.987 | [15] 0.959 | [16] 0.887 | [17] 0.93 | [18] 0.981 | [19] 0.975 | [20] 0.977 | [21] 0.848 | [22] 0.975 | [23] 0.929 | [24] 0.911 | [25] 0.928 | [27] 0.902 | [28] 0.86 | [29] 0.695 | [30] 0.988 | [31] 0.845 | [32] 0.944 | [33] 0.894 | [34] 0.985 | [35] 0.811 | [36] 0.833 | [37] 1.01 | [38] 0.901 | [39] 0.952 | [40] 0.983 | [41] 0.987 | [43] 0.93 | [44] 0.899 | [45] 0.894 | [46] 0.976 | [47] 0.95 | [48] 0.979 | [49] 0.991 | [50] 0.929 | [51] 0.985 | [52] 0.846 | [53] 0.983 | [54] 0.976 | [55] 0.909 | [56] 0.977 | [57] 0.902 | [58] 0.928 | [59] 0.984 | [60] 0.931 | [61] 0.987 | [62] 0.955 | [63] 0.95 | [64] 0.922 | [65] 0.982 | [66] 0.977 | [67] 0.984 | [68] 0.972 | [69] 0.988 | [70] 0.979

O=C(/C=C/Sc1nc2ccccc2s1)c1ccc(Cl)cc1
active: [26] 0.697 | [42] 0.593 | [71] 0.72
inactive: [1] 0.977 | [2] 0.972 | [3] 0.983 | [4] 0.986 | [5] 0.983 | [6] 0.983 | [7] 0.987 | [8] 0.975 | [9] 0.985 | [10] 0.983 | [11] 0.894 | [12] 0.99 | [13] 0.969 | [14] 0.981 | [15] 0.926 | [16] 0.872 | [17] 0.911 | [18] 0.98 | [19] 0.977 | [20] 0.981 | [21] 0.932 | [22] 0.986 | [23] 0.941 | [24] 0.92 | [25] 0.925 | [27] 0.78 | [28] 0.932 | [29] 0.743 | [30] 0.99 | [31] 0.854 | [32] 0.954 | [33] 0.896 | [34] 0.985 | [35] 0.808 | [36] 0.893 | [37] 0.958 | [38] 0.909 | [39] 0.927 | [40] 0.986 | [41] 0.975 | [43] 0.905 | [44] 0.901 | [45] 0.877 | [46] 0.978 | [47] 0.936 | [48] 0.988 | [49] 0.979 | [50] 0.911 | [51] 0.962 | [52] 0.923 | [53] 0.988 | [54] 0.981 | [55] 0.92 | [56] 0.981 | [57] 0.83 | [58] 0.953 | [59] 0.996 | [60] 0.811 | [61] 0.972 | [62] 0.912 | [63] 0.942 | [64] 0.882 | [65] 0.979 | [66] 0.972 | [67] 0.985 | [68] 0.979 | [69] 0.981 | [70] 0.983

OC(=Cc1nc2ccccc2nc1C=C(O)c1ccc(Cl)cc1)c1ccc(Cl)cc1
inactive: [1] 0.993 | [2] 0.974 | [3] 0.983 | [4] 0.967 | [5] 0.984 | [6] 0.98 | [7] 0.97 | [8] 0.977 | [9] 0.961 | [10] 0.995 | [11] 0.895 | [12] 0.981 | [13] 0.972 | [14] 0.969 | [15] 0.856 | [16] 0.85 | [17] 0.9 | [18] 0.976 | [19] 0.976 | [20] 0.978 | [21] 0.918 | [22] 0.987 | [23] 0.855 | [24] 0.903 | [25] 0.793 | [26] 0.874 | [27] 0.96 | [28] 0.851 | [29] 0.882 | [30] 0.958 | [31] 0.933 | [32] 0.965 | [33] 0.84 | [34] 0.977 | [35] 0.852 | [36] 0.889 | [37] 0.868 | [38] 0.871 | [39] 0.8 | [40] 1 | [41] 0.932 | [42] 0.902 | [43] 0.884 | [44] 0.904 | [45] 0.855 | [46] 0.992 | [47] 0.859 | [48] 0.977 | [49] 0.982 | [50] 0.851 | [51] 0.983 | [52] 0.921 | [53] 0.966 | [54] 0.982 | [55] 0.823 | [56] 0.982 | [57] 0.867 | [58] 0.769 | [59] 0.921 | [60] 0.936 | [61] 0.983 | [62] 0.843 | [63] 0.862 | [64] 0.89 | [65] 0.979 | [71] 0.941 | [66] 0.979 | [67] 0.962 | [68] 0.954 | [69] 0.96 | [70] 0.989
